From PubChem BioAssay
NR3A LBD binder = binders of NR3A ligand-binding domain, primary screen, biophysical, differential scanning fluorimetry, uHTS; Tm shift relative to glycine control, % at 25 µM; Glutamate receptor ionotropic, NMDA 3A (GRIN3A) ligand-binding domain; NR3A LBD differential scanning fluorimetry, Tm shift; 0% = protein alone, 100% = glycine-bound protein; hit rate 2.5% among 340,000;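 active means melting temperature shift of at least 10% of the positive control shift, at one fixed dose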
Mdm2-MdmX inh = inhibitors of human Mdm2-MdmX association, primary screen, cell-based, luminescence, split luciferase, SaOS-2, uHTS; hit rate 3% among 330,000; Protein Mdm4 (Homo sapiens) + E3 ubiquitin-protein ligase Mdm2 (Homo sapiens), …; SaOS-2 split-luciferase Mdm2/MdmX complementation; AID 485346, 2010; inhibition, % at 8 µM;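 active means inhibition of at least 50% at 8 µM in the primary screen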
Target sequence (O15151 whole entry, looked up): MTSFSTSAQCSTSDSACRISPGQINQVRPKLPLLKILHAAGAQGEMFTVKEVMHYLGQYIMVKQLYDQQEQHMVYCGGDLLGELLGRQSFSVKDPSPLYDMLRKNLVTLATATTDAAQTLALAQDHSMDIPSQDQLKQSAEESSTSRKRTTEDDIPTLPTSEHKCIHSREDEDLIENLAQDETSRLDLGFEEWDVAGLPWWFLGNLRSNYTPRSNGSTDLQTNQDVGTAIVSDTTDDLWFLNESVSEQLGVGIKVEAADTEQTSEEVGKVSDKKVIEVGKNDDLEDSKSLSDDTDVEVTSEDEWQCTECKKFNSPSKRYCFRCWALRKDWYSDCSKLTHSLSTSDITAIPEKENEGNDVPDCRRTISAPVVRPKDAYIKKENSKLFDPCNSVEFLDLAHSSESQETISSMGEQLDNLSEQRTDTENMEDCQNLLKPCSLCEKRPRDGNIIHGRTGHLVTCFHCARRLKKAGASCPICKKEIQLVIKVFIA
Target sequence (Q00987 whole entry, looked up): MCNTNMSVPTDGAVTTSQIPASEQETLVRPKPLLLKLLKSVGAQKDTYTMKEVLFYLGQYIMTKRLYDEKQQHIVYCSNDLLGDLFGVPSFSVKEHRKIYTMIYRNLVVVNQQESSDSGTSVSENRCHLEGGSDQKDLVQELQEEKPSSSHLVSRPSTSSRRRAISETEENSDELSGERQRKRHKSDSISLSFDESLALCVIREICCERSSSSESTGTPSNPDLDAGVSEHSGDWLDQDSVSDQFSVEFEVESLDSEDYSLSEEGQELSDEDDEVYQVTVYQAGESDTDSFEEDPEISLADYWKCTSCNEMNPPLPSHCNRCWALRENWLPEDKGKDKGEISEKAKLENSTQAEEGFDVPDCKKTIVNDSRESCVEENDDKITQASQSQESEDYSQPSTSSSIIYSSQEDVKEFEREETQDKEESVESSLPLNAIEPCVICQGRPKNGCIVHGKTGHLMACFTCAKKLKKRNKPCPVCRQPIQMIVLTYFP
MPTP block = mitochondrial permeability transition pore inhibitors, primary screen, biochemical, isolated mouse mitochondria, absorbance; AID 602449, 2012; hit rate 1.4% among 360,000; inhibition, % at 10 µM; Ca2+ swelling absorbance, 30 min;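 active means inhibition of 50% or more, scaled per plate between neutral and stimulator controls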
CSC inhib = cancer stem cell viability inhibitors, primary screen, luminescence | inhibition, % at 7.5 µM | cancer stem cell-like cells viability | hit rate 1.1% among 300,000 | AID 2717, 2010; in the data active means inhibition above about 75%; tested in HMLE shEcad cells
Gli-Sufu block = Gli-Sufu pathway antagonists, primary screen, luciferase luminescence, Sufu-KO-LIGHT cells, uHTS. Sufu-KO-LIGHT fibroblasts, Gli luciferase reporter luminescence. inhibition, % at 5 µM. AID 588413, 2011. hit rate 0.74% among 340,000;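 active means inhibition above about 55%, limit read from the data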
Beta cell apopt = inhibitors of cytokine-induced beta cell apoptosis, primary screen, luminescence; INS-1E cytokine-induced death, ATP luminescence, 48 h; percent of positive-control rescue, neutral wells zero; protection from apoptosis, % (test concentration not listed); hit rate 0.8% among 300,000; AID 435005, 2010;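 active means Every replicate reaches about 75%, or at least half do and their mean reaches it too, limit read from the data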;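 further: higher means more ATP so stronger rescue from cytokine killing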
Large screens that a line does not name were inactive. In the library only some 6.6% were active in any assay of this set; here they are far more common.

N#Cc1ccccc1COC(=O)CCCC1=NS(=O)(=O)c2ccccc2N1	none
Cc1ccc(CN2CCN(C(=O)/C=C/[C@H]3O[C@@H](n4cc(C)c(=O)[nH]c4=O)C[C@@H]3O)CC2)cc1	none (no result: NR3A LBD binder, Mdm2-MdmX inh, CSC inhib, Gli-Sufu block, Beta cell apopt)
COc1cccc(C2=CC(=O)CC(C)(C)C2)n1	none
CC(NC(=O)C1CCCN1C(=O)c1cccs1)c1ccc(Cl)cc1Cl (stereo unspecified)	none (no result: NR3A LBD binder, Mdm2-MdmX inh, CSC inhib, Gli-Sufu block, Beta cell apopt)
C[C@H]1[C@@H](c2ccccc2)Oc2ccc(Cl)cc2S(=O)(=O)N1Cc1ccc(F)cc1F	NR3A LBD binder 15.4 (no result: Mdm2-MdmX inh, CSC inhib, Beta cell apopt)
Cc1noc(C)c1NC(=O)N(C)C[C@H]1OCc2cnnn2CCCC(=O)N([C@H](C)CO)C[C@@H]1C	none (no result: NR3A LBD binder, Mdm2-MdmX inh, CSC inhib, Gli-Sufu block, Beta cell apopt)
CCOC(=O)c1cnc(-n2nc(C)cc2C)nc1NCc1ccccc1	Beta cell apopt 98.8
O=C(COc1ccccc1)Nc1ccc(Cl)cc1Cl	none (no result: NR3A LBD binder, MPTP block, Gli-Sufu block)
COc1ccc(-n2nnnc2-c2cccnc2)cc1	NR3A LBD binder 15.3
O=C1NC2(CCCCC2)C(=O)N1CCS(=O)(=O)Oc1ccccc1	NR3A LBD binder 12.2
C=CCOc1ccc(/C=C2\C(=N)N3N=C(S(=O)(=O)CC)SC3=NC2=O)cc1OC	NR3A LBD binder 11
CC(C)(C)SCCNC(=O)Nc1ccccc1	none
O=S(=O)(NC1=NCCCCC1)c1ccc(Cl)cc1Cl	none (no result: CSC inhib)
COc1ccc(CNCCC(c2ccc(OC)cc2)c2ccccc2OC)cc1 (stereo unspecified)	none
Cc1cc(NN)nc2ccc(Cl)cc12	NR3A LBD binder 12.2
O=C(Cn1cnc([N+](=O)[O-])n1)N/N=C/c1cccc2ccccc12	none
CCOc1ccccc1NC(=O)CN(C)S(=O)(=O)c1ccc2[nH]c(=O)oc2c1	none
O=C(COC(=O)c1cnccn1)N=c1sccn1Cc1ccccc1Cl	none
CC(C)Oc1cccc(C(=O)NC(=S)Nc2cccc(C(F)(F)F)c2)c1	none
COC(=O)[C@@H](Cc1ccccc1)N(Cc1ccccc1)S(=O)(=O)N(Cc1ccccc1)[C@H](Cc1ccccc1)C(=O)OC	Beta cell apopt 118.8
CCn1cc(C(=O)N[C@H](C)c2ccccc2)c(=O)c2cc(F)c(N3CCN(C)CC3)cc21	CSC inhib 75.5
c1ccc(-c2cc(-c3ccncc3)nc3ccc4ccccc4c23)cc1	NR3A LBD binder 21.6, CSC inhib 102.4
CC(=O)N1CCN(Cc2nc3cc(NC(=O)c4cccs4)ccc3n2C)CC1	none (no result: CSC inhib)
CNCC(=O)Nc1c(C)n[nH]c1C	NR3A LBD binder 14
Cc1nnc(NC(=O)c2ccc(F)c(S(=O)(=O)N3CCCCC3)c2)s1	NR3A LBD binder 15.9
Oc1ccccc1C=NNc1nc2ccccc2s1	NR3A LBD binder 31 (no result: Mdm2-MdmX inh, CSC inhib, Beta cell apopt)
CCCCNC(=S)N=Nc1c(O)n(Cc2ccccc2)c2ccccc12	CSC inhib 80
N#C/C(=C\c1c[nH]c2ccccc12)C(=O)Nc1ncc(Cc2ccc(Cl)cc2Cl)s1	NR3A LBD binder 38
COCc1cccc(-c2csc(C(NC(C)=O)c3cccc(OC)c3)n2)c1 (stereo unspecified)	none (no result: NR3A LBD binder, Mdm2-MdmX inh, CSC inhib, Gli-Sufu block, Beta cell apopt)
COC(=O)CN1C(=S)N(Cc2ccccc2)C(=O)C1CC(=O)Nc1ccc(Br)cc1 (stereo unspecified)	NR3A LBD binder 18.3
COC(=O)c1ccc(NC(=O)COc2coc(CN3CCc4ccccc43)cc2=O)cc1	none
CN(c1ccc(OCc2nnc(-c3ccccc3)o2)cc1)S(=O)(=O)c1ccccc1	NR3A LBD binder 20
Oc1ccc(/C=C/c2nc(-c3ccccc3O)n(-c3ccccc3)n2)cc1	NR3A LBD binder 14.1, CSC inhib inconclusive
Cc1cc(Br)ccc1OCCOCCN1CCCC1	none (no result: Beta cell apopt)
CC1(C(=O)NS(=O)(=O)C2CC2)CCCN(C(=O)c2ccc(F)cc2Cl)C1 (stereo unspecified)	none (no result: NR3A LBD binder, Mdm2-MdmX inh, CSC inhib, Gli-Sufu block, Beta cell apopt)
Cc1ccccc1OCC(=O)Nc1ccc2c(c1)Cc1ccccc1-2	none
CCc1nc2ccc(C(=O)N3CCN(S(=O)(=O)CC)CC3)cn2c1N(C)Cc1cccs1	none (no result: NR3A LBD binder, Mdm2-MdmX inh, CSC inhib, Gli-Sufu block, Beta cell apopt)
CCCCn1nnnc1C(c1ccccc1)N1CCN(c2c(Cl)cncc2Cl)CC1 (stereo unspecified)	none (no result: NR3A LBD binder, Mdm2-MdmX inh, CSC inhib, Gli-Sufu block, Beta cell apopt)
Cc1nc(-c2cccc(NC(=O)c3ccc(-n4nccc4C)cc3)c2)cs1	NR3A LBD binder 23 (no result: CSC inhib)
Cc1ccccc1C1c2[nH]c3ccccc3c2C[C@H]2C(=O)N(C3CCN(Cc4ccccc4)CC3)CC(=O)N12 (stereo partly specified)	none (no result: NR3A LBD binder, Gli-Sufu block)
CC(C(=O)Nc1cccnc1)c1ccc([N+](=O)[O-])cc1 (stereo unspecified)	none
Cc1ccc(-c2cc(C#N)c(=O)n(Cc3c(Cl)cccc3Cl)c2)cc1	none
Cc1ccc2c(c1C)-c1c(ccc(C)c1C)C(=O)C2=O	Gli-Sufu block 64 (no result: Mdm2-MdmX inh, CSC inhib, Beta cell apopt)
COc1cccc(-c2cc(CNC(=O)[C@H]3O[C@@H](n4cnc5c(N)ncnc54)[C@H](O)[C@@H]3O)no2)c1	none (no result: NR3A LBD binder, Mdm2-MdmX inh, CSC inhib, Gli-Sufu block, Beta cell apopt)
CCOC(=O)c1csc(-c2ccc(COC(=O)c3ccccc3)o2)n1	none (no result: NR3A LBD binder, Mdm2-MdmX inh, CSC inhib, Gli-Sufu block, Beta cell apopt)
COc1ccc(NC(=O)Nc2ccc(OC)cc2)cc1	NR3A LBD binder 13.2
COc1ccc(N2CCN(C(=O)c3cc(-c4cc(OC)ccc4OC)nc4ccccc34)CC2)cc1	none
CCN1c2ccccc2NC2N=C(OC)C(c3ccccc3)C21 (stereo unspecified)	Beta cell apopt 111
O=S(=O)(Nc1ccc(S(=O)(=O)N2CCOCC2)cc1)c1ccccc1	NR3A LBD binder 10
N#Cc1ccc(-c2cn(-c3ccccc3)c3[n+]2CCCS3)cc1	none
O=C(NCCO)C(=O)Nc1cc2c3c(c1)CC(=O)N3CCC2	none
C=CCn1c(=O)c(C(=O)NCCc2ccccc2)c(O)c2ccccc21	CSC inhib 116.2
COc1ccc(CNC(=O)NCCc2c[nH]c3ccccc23)cc1	none
O=C(CCc1ccccc1)Nc1cc(NC(=O)CCc2ccccc2)cc(C(=O)O)c1	NR3A LBD binder 17.0
CCCC(C)(C)C(=O)N1CCC1(C)C(=O)Nc1ccc2c(c1)OCCO2 (stereo unspecified)	none (no result: NR3A LBD binder, Mdm2-MdmX inh, CSC inhib, Gli-Sufu block, Beta cell apopt)
C/C(=N\OC(=O)c1ccc(F)cc1)c1sc(-c2ccccc2)nc1C	NR3A LBD binder 10.8 (no result: Beta cell apopt)
Cc1c(C(=O)Nc2ccccc2)sc2nc(-c3ccccc3)cn12	NR3A LBD binder 26
O=C(CNC(=O)c1cccs1)N/N=C/c1cccc(Cl)c1	none
COc1ccc(NS(=O)(=O)c2ccc(S(=O)(=O)N3CCOCC3)cc2)cc1	none
Fc1cccc(CSc2ccc3nnc(-c4cccnc4)n3n2)c1	none
O=[N+]([O-])c1[nH]cnc1/C=C/c1ccccc1	NR3A LBD binder 22.3
CCOC(=O)C1=C(CC)OC(N)=C(C#N)C1c1cccs1 (stereo unspecified)	none
Cc1ccc([N+](=O)[O-])cc1NC(=O)c1c(-c2ccccc2)noc1C	NR3A LBD binder 13.0
Cc1onc(-c2ccccc2)c1C(=O)OCC(=O)Nc1cccc(Cl)c1	NR3A LBD binder 13.2 (no result: CSC inhib)
